In publication PMC5700166:
Where a chain is given by its changes, count along the chain named.

Experiments:
Experiment in all cases: protein-binding microarray (PBM); PBM: ~300 nM protein, 6 mM HEPES pH 7.8, 80 mM KCl, 0.5 mM EDTA, 0.5 mM EGTA, 6% glycerol, 35 ng/ul poly-dIdC, 1% milk, 1 h, room temperature; Ap Aiptasia and Nv Nematostella (sea anemones) / Co Capsaspora / Aq Amphimedon (sponge) / Dm Drosophila / Hu human; RHD is the Rel homology domain; high values mean tight binding
Conditions in all cases: dsDNA, one strand shown
GST-Ap-NF-kB RHD = molecular target: T1, GST-Ap-NF-kB RHD (Exaiptasia pallida (Aiptasia), UniProt A0A913YAJ5 2-422)
T1 sequence: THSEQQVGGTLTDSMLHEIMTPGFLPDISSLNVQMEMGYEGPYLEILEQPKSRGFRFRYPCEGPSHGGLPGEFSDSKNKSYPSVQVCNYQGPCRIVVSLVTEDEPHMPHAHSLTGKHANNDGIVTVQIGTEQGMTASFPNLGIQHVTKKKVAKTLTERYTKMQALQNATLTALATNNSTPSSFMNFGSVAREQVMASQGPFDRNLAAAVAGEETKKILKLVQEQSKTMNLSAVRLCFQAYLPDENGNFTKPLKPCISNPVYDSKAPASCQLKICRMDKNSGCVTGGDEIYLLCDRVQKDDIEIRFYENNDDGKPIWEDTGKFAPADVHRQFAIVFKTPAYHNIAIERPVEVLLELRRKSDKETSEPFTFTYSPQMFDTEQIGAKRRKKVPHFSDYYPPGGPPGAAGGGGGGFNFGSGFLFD

[1] = molecular target: T2, GST-Nv-NF-kB (Cys allele) (Nematostella vectensis, UniProt E5G601 2-411)
T2 sequence: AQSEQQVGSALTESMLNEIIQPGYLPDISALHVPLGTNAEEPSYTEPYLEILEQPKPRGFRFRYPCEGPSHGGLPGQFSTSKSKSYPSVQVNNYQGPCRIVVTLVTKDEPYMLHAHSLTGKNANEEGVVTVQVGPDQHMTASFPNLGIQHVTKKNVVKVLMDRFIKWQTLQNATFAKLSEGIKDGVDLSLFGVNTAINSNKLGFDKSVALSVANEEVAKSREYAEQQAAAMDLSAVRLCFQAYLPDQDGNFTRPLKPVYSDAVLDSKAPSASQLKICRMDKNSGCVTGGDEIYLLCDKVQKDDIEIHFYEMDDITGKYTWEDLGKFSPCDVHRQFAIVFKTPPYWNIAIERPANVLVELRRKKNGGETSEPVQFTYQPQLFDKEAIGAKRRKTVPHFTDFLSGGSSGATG

[2] = molecular target: T3, GST-Nv-NF-kB (Ser allele) (Nematostella vectensis, UniProt A7UNT2 2-411)
T3 sequence: T2 sequence with Q21R, C66S, S207N, E215Q, V217A, E225K, A268E, D399E

GST-Co-NF-kB = molecular target: T4, GST-Co-NF-kB (Capsaspora owczarzaki, UniProt F1ARL5 200-546)
T4 sequence: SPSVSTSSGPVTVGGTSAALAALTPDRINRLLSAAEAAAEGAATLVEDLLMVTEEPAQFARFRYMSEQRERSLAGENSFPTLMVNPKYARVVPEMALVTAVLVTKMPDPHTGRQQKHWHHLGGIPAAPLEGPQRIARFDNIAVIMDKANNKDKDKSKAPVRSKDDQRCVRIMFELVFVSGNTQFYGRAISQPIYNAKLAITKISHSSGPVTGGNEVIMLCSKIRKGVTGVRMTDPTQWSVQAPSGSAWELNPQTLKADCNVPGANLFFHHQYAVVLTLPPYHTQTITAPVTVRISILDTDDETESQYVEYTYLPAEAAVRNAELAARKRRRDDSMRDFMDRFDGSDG

GST-Dm-Relish = molecular target: T5, GST-Dm-Relish (Drosophila melanogaster, UniProt Q94527 99-473)
T5 sequence: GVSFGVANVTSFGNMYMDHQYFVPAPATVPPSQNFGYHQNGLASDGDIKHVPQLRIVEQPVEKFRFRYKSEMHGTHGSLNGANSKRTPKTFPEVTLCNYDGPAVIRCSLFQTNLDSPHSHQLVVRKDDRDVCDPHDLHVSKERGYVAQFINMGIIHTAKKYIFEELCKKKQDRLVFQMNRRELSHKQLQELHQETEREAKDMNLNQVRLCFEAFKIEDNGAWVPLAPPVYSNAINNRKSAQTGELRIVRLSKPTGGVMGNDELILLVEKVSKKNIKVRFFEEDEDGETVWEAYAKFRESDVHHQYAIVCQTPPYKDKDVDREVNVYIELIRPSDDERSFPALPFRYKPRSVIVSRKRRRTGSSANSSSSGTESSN

GST-Aq-NF-kB = molecular target: T6, GST-Aq-NF-kB (Amphimedon queenslandica, UniProt A9Y5G7 2-389)
T6 sequence: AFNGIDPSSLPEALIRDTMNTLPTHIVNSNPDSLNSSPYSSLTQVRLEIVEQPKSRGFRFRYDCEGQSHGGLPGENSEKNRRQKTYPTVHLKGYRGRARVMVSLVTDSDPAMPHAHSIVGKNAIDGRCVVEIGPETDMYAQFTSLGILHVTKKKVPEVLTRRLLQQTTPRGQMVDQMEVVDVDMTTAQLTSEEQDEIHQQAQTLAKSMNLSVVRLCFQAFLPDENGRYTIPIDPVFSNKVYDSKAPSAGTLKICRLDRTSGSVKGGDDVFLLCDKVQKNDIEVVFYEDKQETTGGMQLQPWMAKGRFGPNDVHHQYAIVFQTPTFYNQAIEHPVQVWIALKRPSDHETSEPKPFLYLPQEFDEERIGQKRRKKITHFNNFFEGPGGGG

GST-Hu-p50 = GST-Hu-p50 (Homo sapiens, UniProt P19838 7-356)
GST-Hu-p50, sequence (P19838 7-356): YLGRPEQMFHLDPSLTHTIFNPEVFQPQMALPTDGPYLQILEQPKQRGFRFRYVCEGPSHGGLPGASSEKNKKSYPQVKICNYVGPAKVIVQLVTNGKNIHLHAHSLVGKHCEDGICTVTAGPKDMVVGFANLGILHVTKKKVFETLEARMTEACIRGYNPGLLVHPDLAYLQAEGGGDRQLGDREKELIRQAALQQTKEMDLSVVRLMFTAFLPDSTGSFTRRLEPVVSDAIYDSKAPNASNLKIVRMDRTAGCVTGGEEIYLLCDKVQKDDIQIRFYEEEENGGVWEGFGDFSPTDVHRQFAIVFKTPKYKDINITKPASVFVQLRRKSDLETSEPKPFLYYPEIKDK

Row | Sequence | binding signal (GST-Ap-NF-kB RHD) | binding signal [1] | binding signal [2] | binding signal (GST-Co-NF-kB) | binding signal (GST-Dm-Relish) | binding signal (GST-Aq-NF-kB) | binding signal (GST-Hu-p50)
1 | CCGATTAACATCAGGGGATTTCATGATGTTAATCGGGTCTTGATTCGCTTGACGCTGCTG | 9.36 z-score | 9.75 z-score | 10.8 z-score | 3.46 z-score | 8.36 z-score | 6.85 z-score | 7.42 z-score
2 | CCGATTAACATCAAAATACTCCCTGATGTTAATCGGGTCTTGATTCGCTTGACGCTGCTG | 5.1 z-score | 4.6 z-score | 4.49 z-score | 2.79 z-score | 1.83 z-score | 4.2 z-score | 3.64 z-score
3 | CCGATTAACATCAAAACCCCCCGTGATGTTAATCGGGTCTTGATTCGCTTGACGCTGCTG | 8.43 z-score | 6.29 z-score | 7.17 z-score | 5.04 z-score | 10.2 z-score | 7.07 z-score | 6.96 z-score
4 | CCGATTAACATCACTATACCCCCTGATGTTAATCGGGTCTTGATTCGCTTGACGCTGCTG | 4.71 z-score | 2.52 z-score | 3.85 z-score | 4.36 z-score | 2.21 z-score | 2.68 z-score | 3.41 z-score
5 | CCGATTAACATCAGATTTCCCCCTGATGTTAATCGGGTCTTGATTCGCTTGACGCTGCTG | 8.72 z-score | 8.96 z-score | 10.8 z-score | 11 z-score | 6.42 z-score | 7.34 z-score | 7.39 z-score
6 | CCGATTAACATCAGGGGGTTTTATGATGTTAATCGGGTCTTGATTCGCTTGACGCTGCTG | 9.65 z-score | 9.57 z-score | 10.2 z-score | 3.52 z-score | 10 z-score | 8.21 z-score | 7.82 z-score
7 | CCGATTAACATCAGGGAAAGTTATGATGTTAATCGGGTCTTGATTCGCTTGACGCTGCTG | 3.92 z-score | 6.93 z-score | 6.19 z-score | 4.08 z-score | 2.29 z-score | 6.81 z-score | 4.76 z-score
8 | CCGATTAACATCAGGGGATTCCATGATGTTAATCGGGTCTTGATTCGCTTGACGCTGCTG | 9.19 z-score | 9.04 z-score | 9.49 z-score | 3.19 z-score | 10 z-score | 6.89 z-score | 6.77 z-score
9 | CCGATTAACATCAGGGTATTTAATGATGTTAATCGGGTCTTGATTCGCTTGACGCTGCTG | 2.74 z-score | 4.26 z-score | 4.73 z-score | 1.37 z-score | 3.25 z-score | 4.14 z-score | 4.41 z-score
10 | CCGATTAACATCAGGGGAAGCTATGATGTTAATCGGGTCTTGATTCGCTTGACGCTGCTG | 4.87 z-score | 5.26 z-score | 6.8 z-score | 6.23 z-score | 3.04 z-score | 3.92 z-score | 4.77 z-score
11 | CCGATTAACATCAGGGGGAATCATGATGTTAATCGGGTCTTGATTCGCTTGACGCTGCTG | 8.02 z-score | 7.33 z-score | 8.26 z-score | 8.51 z-score | 6.2 z-score | 5.7 z-score | 6.66 z-score
12 | CCGATTAACATCAAAATTCCCTTTGATGTTAATCGGGTCTTGATTCGCTTGACGCTGCTG | 5.04 z-score | 8.11 z-score | 8.05 z-score | 2.62 z-score | 5.83 z-score | 7.05 z-score | 6.07 z-score
13 | CCGATTAACATCAGGAGTTCCCCTGATGTTAATCGGGTCTTGATTCGCTTGACGCTGCTG | 8.41 z-score | 9.9 z-score | 7.6 z-score | 5.41 z-score | 9.69 z-score | 9.11 z-score | 6.51 z-score
14 | CCGATTAACATCACAAAATTCCCTGATGTTAATCGGGTCTTGATTCGCTTGACGCTGCTG | 5.93 z-score | 8.61 z-score | 8.58 z-score | 5.01 z-score | 6.16 z-score | 6.82 z-score | 6.04 z-score
15 | CCGATTAACATCACGTACTTCCCTGATGTTAATCGGGTCTTGATTCGCTTGACGCTGCTG | 1.66 z-score | 1.92 z-score | 1.78 z-score | 1.1 z-score | 7.92 z-score | 3.04 z-score | 1.38 z-score
16 | CCGATTAACATCAGCAACCCCCCTGATGTTAATCGGGTCTTGATTCGCTTGACGCTGCTG | 5.04 z-score | 3.58 z-score | 3.86 z-score | 2.82 z-score | 6.14 z-score | 4.16 z-score | 4.83 z-score
17 | CCGATTAACATCACATCTCCCCCTGATGTTAATCGGGTCTTGATTCGCTTGACGCTGCTG | 6.34 z-score | 4.75 z-score | 5.94 z-score | 7.54 z-score | 2.35 z-score | 4.36 z-score | 5.73 z-score
18 | CCGATTAACATCACCAAATCCCCTGATGTTAATCGGGTCTTGATTCGCTTGACGCTGCTG | 6.97 z-score | 6.55 z-score | 9.44 z-score | 3.02 z-score | 4.48 z-score | 4.54 z-score | 6.6 z-score
19 | CCGATTAACATCACGGGGTTTCCTGATGTTAATCGGGTCTTGATTCGCTTGACGCTGCTG | 6.06 z-score | 4.79 z-score | 2.69 z-score | 2.61 z-score | 7.75 z-score | 5.93 z-score | 4.42 z-score
20 | CCGATTAACATCAAGGGGACTTCTGATGTTAATCGGGTCTTGATTCGCTTGACGCTGCTG | 7.92 z-score | 7.59 z-score | 7.54 z-score | 2.41 z-score | 7.45 z-score | 6.14 z-score | 6.74 z-score
21 | CCGATTAACATCAGGGGGGAAAATGATGTTAATCGGGTCTTGATTCGCTTGACGCTGCTG | 7.23 z-score | 6.13 z-score | 8.77 z-score | 11.5 z-score | 4.99 z-score | 6.28 z-score | 7.08 z-score
22 | CCGATTAACATCACGGGGAAACCTGATGTTAATCGGGTCTTGATTCGCTTGACGCTGCTG | 7.51 z-score | 7.32 z-score | 9.2 z-score | 8.87 z-score | 7.04 z-score | 6.23 z-score | 5.72 z-score
23 | CCGATTAACATCACAAGTTCCCCTGATGTTAATCGGGTCTTGATTCGCTTGACGCTGCTG | 7.44 z-score | 7.71 z-score | 8.61 z-score | 7.27 z-score | 6.56 z-score | 6.21 z-score | 5.93 z-score
24 | CCGATTAACATCAGGGGATTTAATGATGTTAATCGGGTCTTGATTCGCTTGACGCTGCTG | 7.05 z-score | 8.23 z-score | 9.99 z-score | 3.58 z-score | 7.98 z-score | 6 z-score | 6.98 z-score
